Screens as filed in PubChem BioAssay.
An excerpt weighted towards active compounds, which were near 6.3% of everything screened.
ATXN2 expr inh – inhibitors of ATXN2 expression. Potency, µM (titrated, usually from 57 µM), for the others: at the top dose activity change, negative = inhibition, most hits filed as inhibitors. AID 1745845. HEK-293 ATXN2-luciferase reporter, luminescence, 24 h. 360,000 tested, 0.72% active; also: % is scaled to controls: 0 for no effect and ±100 for the full control effect; nearly all actives have a fitted effect of over 55% in size
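qHTS (up to 57 uM final) was run with 24 h compound exposure of reporter cells at 37 °C. Each well was multiplexed: SteadyGlo luminescence measured ATXN2-luciferase expression after a fluorogenic Gly-Phe-AFC viability readout (25 uM final).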
RORg inh – ROR gamma (mouse) transcription inhibition. 310,000 tested, 5.4% active. P51450. AID 2551. Potency, µM (series often up to 53.6 µM), for the others: at the highest dose activity change, negative = inhibition, most hits filed as inhibitors. Drosophila S2 Gal4-RORgamma UAS-luciferase reporter, 20 h; also: % is scaled to controls: 0 for no effect and ±100 for the full control effect; nearly all actives have a fitted effect of over 60% in size
Target sequence (P51450 whole entry, looked up, the tested form may be a part): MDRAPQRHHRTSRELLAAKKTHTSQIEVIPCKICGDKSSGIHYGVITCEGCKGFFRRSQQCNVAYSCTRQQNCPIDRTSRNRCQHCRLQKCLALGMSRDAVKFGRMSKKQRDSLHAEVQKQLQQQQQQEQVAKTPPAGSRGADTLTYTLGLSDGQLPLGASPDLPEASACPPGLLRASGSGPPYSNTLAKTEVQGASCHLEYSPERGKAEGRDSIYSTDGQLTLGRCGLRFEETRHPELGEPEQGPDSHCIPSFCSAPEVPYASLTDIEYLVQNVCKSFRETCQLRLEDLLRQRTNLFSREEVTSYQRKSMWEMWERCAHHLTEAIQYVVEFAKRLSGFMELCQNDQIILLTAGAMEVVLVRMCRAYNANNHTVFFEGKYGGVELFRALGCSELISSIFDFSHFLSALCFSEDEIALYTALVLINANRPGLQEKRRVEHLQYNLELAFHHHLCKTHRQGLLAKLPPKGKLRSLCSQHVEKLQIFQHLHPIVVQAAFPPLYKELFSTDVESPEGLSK
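Stable Schneider cell line, Gal4 DNA-binding domain fused to ROR gamma, UAS-luciferase. Cmpd 1 hr RT → CuSO4 700 uM final → 20 hr RT → luciferase reagent 10 min → luminescence.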
Gal4-VP16 FLuc – counter-screen for ROR gamma inhibitors: Gal4-VP16 reporter; Drosophila S2 Gal4-VP16 UAS-luciferase, luminescence, 20 h; Potency, µM (series often up to 53.6 µM), inactives show top-dose activity, negative = inhibition, usual class: inhibitors; 310,000 tested, 3.5% active;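 also: Gal4-VP16 expression switched on by copper sulfate through the metallothionein promoter; % is scaled to controls: 0 for no effect and ±100 for the full control effect; nearly all actives have a fitted effect of over 50% in size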
TGFb SMAD3 inh – TGF-b pathway inhibition. HepG2 CAGA-GFP TGF-b/SMAD3 reporter, GFP fluorescence, 18 h; TGF-beta stimulated, 500 pg/mL final. Potency, µM (titrated, usually from 46.1 µM), for inactives: at the top dose activity, negative = inhibition, hits mostly inhibitors. 410,000 tested, 1.2% active; also: % is scaled to controls: 0 for no effect and ±100 for the full control effect; nearly all actives have a fitted effect of over 65% in size
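Inhibition was scored as loss of TGF-beta-induced (500 pg/mL final, 18 hours, 37 degrees C) GFP in HEPG2 cells carrying a CAGA-GFP reporter, in DMEM with 1% FBS. Well GFP was summed per cell; Activity was normalised to unstimulated and stimulated DMSO wells, then concentration-response fitting.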
HepG2 viability – counter-screen for TGF-b inhibitors: cytotoxicity in HepG2 cells; HepG2 CAGA-GFP viability, ATP luminescence, 18 h; 410,000 tested, 0.76% active; Potency, µM (highest dose often 46.1 µM), for inactives: top-dose activity change, negative = cytotoxicity, usual class: cytotoxic
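CellTiter-Glo luminescence gave cytotoxicity after 18 hours at 37 degrees C. The cells were HepG2 CAGA-GFP in 1% FBS DMEM, stimulated with 500 pg/mL TGF-beta after compound addition. %Activity was normalised to no-cell wells (complete cell-killing) and DMSO (no toxicity), and curves were fitted and classified.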
ATXN viability – reduces viability in counter-screen for ATXN expression inhibitors. S2 cells (HEK-293 line with an ATXN2-luciferase reporter) viability, CellTiter-Fluor protease fluorescence, 24 h. 400,000 tested, 0.49% active. Potency, µM (doses to about 56.7 µM), usual class: cytotoxic; also: nearly all actives have a fitted effect of over 40% in size
Starred values were filed as active, the others as inactive; i = inactive; ? = inconclusive; . = no result shown; ! = a repeat was not active; [ ] = another dose, or the depositor's remark. Calls follow the shape of the dose curve; as a rule, active = well fitted curve in the direction sought with a large enough effect; inconclusive = small, poorly fitted or top-dose-only effect, or another doubt; inactive = no such curve, though single readings can be large; an effect the other way counts as inactive or inconclusive. Potency is read from the fitted curve at half-maximal effect.

SMILES	ATXN2 expr inh	RORg inh	Gal4-VP16 FLuc	TGFb SMAD3 inh	HepG2 viability	ATXN viability
O=C(Nc1ncc(Br)s1)C(Cc1ccccc1)n1cccc1 (configuration not stated)	-38%	13µM*	?	?	-64%	i
CCCCn1nnnc1C(c1cc2ccccc2o1)N(CCC#N)Cc1ccccc1 (configuration not stated)	14%	.	.	.	.	i
CCc1ccc(OCC(=O)N(Cc2ccc(C(C)C)cc2)C2CCS(=O)(=O)C2)cc1 (configuration not stated)	?	.	.	?	-50%	?
Cc1cccc(NC(=S)N(Cc2ccco2)C(C)c2cccs2)c1 (configuration not stated)	-18%	14µM*	?	?	-4%	i
CCOc1cccc(/C=N/NC(=O)c2cc(C3CC3)[nH]n2)c1O	.	2.2µM*	2.8µM*	-2%	-23%	i
C/C(=N\Nc1nc(C(C)(C)C)cs1)c1ccc(O)cc1	.	?	10µM*	-23%	-5%	?
CCN(CC)C(=O)N1CCN(/[N+]([O-])=N/Oc2ccc([N+](=O)[O-])cc2[N+](=O)[O-])CC1	.	.	.	?	-34%	.
CCOC(=O)N1CCC(=NNC(N)=O)C1	.	.	.	-1%	-1%	i
Cc1cc(NC(=O)NC(=O)c2ccc(F)cc2F)n[nH]1	?	8.9µM*	?	?	-7%	i
COc1cc(-c2cnc3ccccc3c2)cc2c1OCCN(C(=O)CCC(=O)c1ccc(F)cc1)C2	.	.	.	.	.	i
CSCC[C@H](NC(=O)[C@H](CC(C)C)NC(=O)CNC(=O)[C@H](Cc1ccc(O)cc1)NC(=O)[C@H](Cc1ccccc1)NC(=O)[C@H](CCC(N)=O)NC(=O)[C@H](CCC(N)=O)NC(=O)[C@@H]1CCCN1C(=O)[C@H](CCCCN)NC(=O)[C@@H]1CCCN1C(=O)[C@@H](N)CCCN=C(N)N)C(N)=O	.	9%	-3%	.	.	.
CCOc1ccc(C(=O)OCC(=O)N(Cc2ccccc2)Cc2ccccc2)cc1OC	-3%	.	.	-5%	1%	i
C#CCN1C(=O)S/C(=C\c2ccc(-c3ccc(Cl)c(C(=O)O)c3)o2)C1=O	.	-10%[1.91 µM]	1.3µM*	2%	-3%	i
CCN(N=O)c1ccc(/C=C/c2ccnc3ccccc23)cc1	.	.	.	-21%	-33%	.
Cc1ccc(-c2ccc(=O)n(C(C)C(=O)Nc3ccccc3Cl)n2)cc1C (configuration not stated)	-30%	.	.	?	-37%	?
O=C(NC(c1ccc(Cl)cc1)c1c(O)ccc2ccccc12)c1ccccc1 (configuration not stated)	13%	-101%	?	11µM*	18µM*	i
COc1cc(C#N)ccc1OC(=O)Cc1cc(OC)c(OC)c(OC)c1	1%	12%	-14%	3%	-8%	i
CCC(C(=O)Nc1ccc(C)c(Cl)c1)n1c(=O)c(-c2ccccc2NC(C)=O)nc2ccccc21 (configuration not stated)	?	.	.	13µM*	-9%	?
COc1ccccc1/C=C1/SC(=S)N(CCC(=O)Nc2cccnc2)C1=O	-14%	22%	-8%	9%	5%	i
Cc1ccc(-c2nnc(Nc3ccc(O)cc3)c3ccccc23)cc1S(=O)(=O)N1CCN(C)CC1	?	.	.	10µM*	-21%	?
NC(=S)NN=C1CSSC1	.	.	.	10µM*	11µM*	i
CCSc1nnc(NC(=O)CSc2nnc(CNC(=O)c3cc(OC)c(OC)c(OC)c3)o2)s1	-17%	16µM*	?	8%	7%	i
CCN(c1ccccc1)S(=O)(=O)c1ccc(NC(=S)NC(=O)c2ccc(Br)o2)cc1	0%	4.5µM*	16µM*	0%	17%	i
Cc1cccc(N2C(=O)CC(Sc3ccccc3C(=O)O)C2=O)c1 (configuration not stated)	0%	?	5µM*	?	-1%	i
CC(=O)N1CCCc2cc(S(=O)(=O)N3CCCC(C(=O)Nc4cccc(Cl)c4C)C3)ccc21 (configuration not stated)	-32%	.	.	-25%	-32%	?
SMILES	ATXN2 expr inh	RORg inh	Gal4-VP16 FLuc	TGFb SMAD3 inh	HepG2 viability	ATXN viability
CCCCC[C@H]1CN(Cc2ccccc2)C(=O)[C@@H]1CC(=O)NCc1ccccc1	?	34%	0%	18µM*	14µM*!	?
Cc1ccc2c(c1)cc(CN(C)Cc1nc(C)cs1)c(=O)n2C	.	.	.	.	.	i
Cc1ccc(-c2nc(-c3ccccn3)no2)cc1Cl	10µM*	3.5µM*	5.6µM*	-2%	11µM*	i
CC(C)(C)OC(=O)N1CCC(c2c(C(=O)NCCc3ccccc3)cnn2-c2ccc(F)cc2)CC1	?	.	.	?	-45%	?
CCC(C)c1ccc(NC(=S)NCc2ccccc2OC)cc1 (configuration not stated)	-7%	2.2µM*	8.9µM*	?	-37%	i
CCOc1ccc(N=NC2C(=O)N(C(N)=S)N=C2C)cc1 (configuration not stated)	.	0.32µM*	0.35µM*	-6%	-2%	i
Cc1ccccc1Sc1ncnc2onc(C)c12	-10%	7.1µM*	?	?	-2%	i
NC(=S)N=Nc1c(O)n(CCCl)c2ccc(Cl)cc12	-23%	0.79µM*	3.5µM*	-19%	-44%	i
Cc1ccc(-n2c(-c3cc(-c4ccco4)[nH]n3)n[nH]c2=S)c(Br)c1	-16%	8.9µM*	-4%	-2%	15%	i
CCOc1ccc(CN(C)C(=O)c2ccc(S(=O)(=O)N(C)c3ccccc3OC)cc2)cc1	?	.	.	?	-44%	i
O=C(c1ccc(-c2ccc([N+](=O)[O-])cc2)o1)N1CCCCC1	45%	?	16µM*	-19%	-4%	i
CCCc1ccc(C(=O)NC(=O)c2ccccc2O)cc1	?	2.8µM*	1.6µM*	-16%	-18%	i
COc1ccccc1CN1CCOc2ccc(CN3CCCCC3CO)cc2C1 (configuration not stated)	.	.	.	.	.	i
COC(=O)CC(NC(=O)c1ccc(C)cc1)c1ccc2c(c1)OCO2 (configuration not stated)	-2%	11%	-1%	-1%	2%	i
Cc1ccc(NC(=O)C(OC(=O)c2ccccc2Cl)c2ccccc2)cc1Cl (configuration not stated)	0%	25%	-11%	0%	-5%	?
Cc1c(C(=O)Nc2ccc(Br)cc2)cnn1C	48%	40%	-6%	7%	-59%	i
